Measurements published in PubChem BioAssay (NCATS).
Values joined by “and” are separate entries in the source; they are usually repeats but may differ in a detail not shown here. Identical values can stand only once. Inconclusive results are not listed. Where a call stands in place of a potency, no number is given. Active and inactive are the calls of the source. Calls come from the whole dose curve; as a rule, active = well fitted curve in the direction sought with a large enough effect; inconclusive = small, poorly fitted or top-dose-only effect, or another doubt; inactive = no such curve, though single readings can be large; an effect the other way counts as inactive or inconclusive.

Key:
[1] = Confirmation and Secondary Assay for Modulators of Hemoglobin Beta Chain Splicing at IVS2 654 locus (AID 910); details: HeLa EGFP-654 splicing reporter, GFP fluorescence, 48 h; series mostly up to 46.1 µM;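 note: HeLa cells stably carrying EGFP split by mutant beta-globin IVS2-654 intron; per-well total GFP intensity by laser scanning cytometry after 2-day treatment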
Summary of the method: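 Readout: per-well total peak green fluorescence (488 nm ex, 500–520 nm em) from objects 5–250 µm, reflecting correct splicing of an EGFP-654 reporter. Compounds were applied for 2 days at 37 °C to overnight-plated HeLa EGFP-654 cells; controls were DMSO and 500 nM IVS2-654 PNA.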

[2] = molecular target: Guanine nucleotide-binding protein G(i) subunit alpha-1 (Homo sapiens) (UniProt P63096); test: qHTS Assay for Inhibitors of RGS12 GoLoco Motif Activity (Green Fluorophore) (AID 879); details: Galphai1/FITC-RGS12 GoLoco peptide, fluorescence polarization; series mostly up to 57.1 µM;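 note: negative values mean loss of peptide binding seen as reduced polarization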
Summary of the method: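 Fluorescence polarization assay: 50 nM Gαi1 with 10 nM FITC-labeled RGS12 GoLoco peptide in 10 mM Tris pH 7.5, 150 mM NaCl, 0.1 mM GDP, 0.05% NP40, 10 min at room temperature with compound.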

[3] = molecular target: Cytochrome P450 3A4 (Homo sapiens) (UniProt P08684); test: qHTS Assay for Activators of Cytochrome P450 3A4 (AID 885); details: recombinant CYP3A4, Luciferin-PPXE luminescence, 60 min; series mostly up to 57.1 µM; note: nearly all actives have a fitted effect of over 65% in size
Summary of the method: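 Human CYP3A4 (20 nM) with Luciferin-PPXE at 25 uM (its KM) in 200 mM KPO4; 10 min compound preincubation, then NADPH regeneration and 60 min reaction at RT. Luciferin read by luminescence; normalized to 57 uM ketoconazole full inhibition.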

[4] = molecular target: Cytochrome P450 2D6 (Homo sapiens) (UniProt P10635); test: qHTS Assay for Inhibitors and Substrates of Cytochrome P450 2D6 (AID 891); details: recombinant CYP2D6, luciferin-ME EGE luminescence; series mostly up to 57.1 µM; note: nearly all actives have a fitted effect of over 60% in size; note: potency is the fitted concentration of half-maximal effect
Summary of the method: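 Human CYP2D6 (5 nM) with 30 uM Luciferin-ME EGE (at Km) in 100 mM KPO4, compound preincubated 10 min, then NADPH regeneration system for 60 min at room temperature. Luciferin read by luminescence; normalized to 1.43 uM quinidine.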

[5] = molecular target: Cytochrome P450 2C19 (Homo sapiens) (UniProt P33261); test: qHTS Assay for Inhibitors and Substrates of Cytochrome P450 2C19 (AID 899); details: recombinant CYP2C19, luciferin-H EGE luminescence; series mostly up to 57.1 µM; note: nearly all actives have a fitted effect of over 60% in size; note: potency is the fitted concentration of half-maximal effect
Summary of the method: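 Luminescence readout of luciferin formed from 10uM Luciferin-H EGE (KM level) by 5 nM CYP2C19 in 50mM KPO4. 60 min NADPH-driven reaction at 37C after 10 min compound preincubation; data scaled to 57uM ketoconazole inhibition.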

[6] = molecular target: Cytochrome P450 3A4 (Homo sapiens) (UniProt P08684); test: qHTS Assay for Inhibitors and Substrates of Cytochrome P450 3A4 (AID 884); details: recombinant CYP3A4, Luciferin-PPXE luminescence; series mostly up to 57.1 µM; note: nearly all actives have a fitted effect of over 50% in size; note: potency is the fitted concentration of half-maximal effect
Summary of the method: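 20 nM human CYP3A4 with 25 uM Luciferin-PPXE (at KM) in 200 mM KPO4, preincubated 10 min with compound; NADPH regeneration started a 60 min RT reaction. Luciferin detected by luminescence, normalized to 57 uM ketoconazole as full inhibition.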

[7] = molecular target: Cytochrome P450 2C9 (Homo sapiens) (UniProt P11712); test: qHTS Assay for Inhibitors and Substrates of Cytochrome P450 2C9 (AID 883); details: recombinant CYP2C9, luciferin-H luminescence, 60 min; series mostly up to 57.1 µM; note: nearly all actives have a fitted effect of over 60% in size; note: potency is the fitted concentration of half-maximal effect
Summary of the method: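 Luminescent read-out of deoxyluciferin hydroxylation, normalized to 57uM sulphaphenazole (AC100). Reaction: 10nM enzyme, 100uM Luciferin-H (equal to KM), 25mM KPO4, 10 min compound preincubation, then 60 min with NADPH regeneration, both at 37C.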

[8] = Cellular Toxicity (caspase-3) HepG2 (AID 654); details: HepG2 caspase-3 activation, luminescence, 0% = DMSO only, 100% = tamoxifen; series mostly up to 92.2 µM;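 note: cells exposed to compound for 16 hours before reading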
Summary of the method: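 qHTS, HepG2, 1500 cells/well, complete medium; cpd 16 h 37 °C; Caspase-Glo 3/7, 20 min RT; lum. Norm: DMSO vs 100 uM tamoxifen; AC50 Hill fit.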

[9] = Cellular Toxicity (caspase-3) Jurkat (AID 655); details: Jurkat caspase-3 activation, luminescence, DMSO = 0%, tamoxifen = 100%; series mostly up to 92.2 µM;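 note: cells exposed to compound for 16 h at 37 °C before reading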
Summary of the method: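 Jurkat cells (5000/well) in complete medium exposed 16 h at 37 C; caspase-3/7 activity read by Caspase-Glo luminescence after 20 min at room temperature. Normalized to DMSO and 100 uM tamoxifen; AC50 from Hill fits.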

[10] = Cellular Toxicity (caspase-3) HUV-EC-C (AID 656); details: HUV-EC-C cells, caspase-3 activation (apoptosis), vehicle = 0, 100 µM tamoxifen = 100%; series mostly up to 92.2 µM
Summary of the method: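 HUV-EC-C cells (1000/well) in complete medium, compound-treated 16 h at 37 °C; caspase-3/7 activity read by Caspase-Glo 3/7 luminescence. Normalized to DMSO (basal) and 100 uM tamoxifen (100%); AC50 from Hill-equation concentration-response fits.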

[11] = Cellular Toxicity (caspase-3) SHSY5Y (AID 657); details: SH-SY5Y caspase-3 activation, DMSO zero, 10 µM staurosporine = 100%; series mostly up to 91.7 µM
Summary of the method: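 SH-SY5Y human neuroblastoma cells, 1500/well, exposed to compound for 16 hours at 37 °C in complete medium. Caspase-3/7 activity read by Caspase-Glo luminescence after 1 hr at room temperature, normalized to DMSO and 10 uM staurosporine; AC50 from Hill fit.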

[12] = Cellular Toxicity (caspase-3) BJ (AID 658); details: BJ fibroblasts, luminescence, normalized: DMSO 0%, staurosporine 100%; series mostly up to 91.7 µM
Summary of the method: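 Readout: Caspase-Glo 3/7 luminescence increase in BJ cells after 16 hr treatment at 37 °C. Staurosporine and tamoxifen served as positive controls; AC50 values came from Hill modelling of data normalized to DMSO and 10 uM staurosporine.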

[13] = Cellular Toxicity (caspase-3) MRC-5 (AID 659); details: MRC-5 cells, luminescence, normalized: DMSO 0%, 10 µM staurosporine 100%; series mostly up to 91.7 µM
Summary of the method: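 Concentration-dependent caspase 3/7 activation is measured in human normal lung fibroblasts (MRC-5) following 16-hour treatment. AC50 values come from standard Hill-equation modeling of luminescence normalized to DMSO and 10 uM staurosporine.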

[14] = Cellular Toxicity (caspase-3) Mesangial (AID 660); details: mesangial cells, normalized: DMSO 0%, 100 µM tamoxifen 100%; series mostly up to 91.7 µM;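 note: cells exposed to compound for 16 h before the caspase read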
Summary of the method: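 Concentration-response qHTS: compound-induced rise in caspase 3/7 luminescence in human mesangial cells after 16 h, normalized to DMSO and 100 uM tamoxifen controls.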

[15] = Cellular Toxicity (caspase-3) SK-N-SH (AID 661); details: SK-N-SH caspase-3 activation, qHTS, DMSO as zero, staurosporine as full; series mostly up to 91.7 µM
Summary of the method: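 Caspase 3/7 activation is measured as a luminescence increase from aminoluciferin released by substrate cleavage in SK-N-SH cells after 16 hr compound treatment; values are AC50 from concentration-response curves.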

[16] = Cellular Toxicity (caspase-3) H-4-II-E (AID 663); details: H-4-II-E rat hepatoma, scaled: DMSO 0%, 100 µM tamoxifen 100%; series mostly up to 92.2 µM;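 note: cells exposed to compound for 16 hr before readout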
Summary of the method: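 Apoptosis induction is scored as increased luminescence from caspase 3/7 substrate cleavage in rat hepatoma H-4-II-E cells exposed to compound for 16 hr. Activity is scaled between DMSO and 100 uM tamoxifen.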

[17] = Cellular Toxicity (caspase-3) Hek293 (AID 664); details: HEK293 caspase-3 activation, DMSO = 0%, 100 µM tamoxifen = 100%; series mostly up to 92.2 µM;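 note: cells exposed to compound for 16 h at 37 °C before readout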
Summary of the method: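 Activation of caspase-3/7 is measured as increased luminescence from cleaved peptide-aminoluciferin substrate in HEK293 cells treated 16 hours at 37 °C. AC50 values come from Hill-equation fits of concentration-response data.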

[18] = Cellular Toxicity (caspase-3) N2a (AID 665); details: N2a cells, luminescence, normalized: DMSO 0%, 10 µM staurosporine 100%; series mostly up to 92.2 µM;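 note: compound exposure lasted 16 h at 37 °C before readout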
Summary of the method: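 Plated mouse neuroblastoma N2a cells received titrated compounds for 16 h in complete medium. Caspase activity was then detected with a peptide-aminoluciferin luminescent reagent.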

[19] = Cellular Toxicity (caspase-3) NIH 3T3 (AID 666); details: NIH 3T3 caspase-3 activation, apoptosis/toxicity, 0% DMSO, 100% is 100 µM tamoxifen; series mostly up to 92.2 µM;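 note: caspase signal read after 16 h compound exposure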
Summary of the method: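 Concentration-response qHTS in NIH 3T3 mouse fibroblasts scores caspase-3/7 activation as rising luminescence after 16 hr compound exposure. Signals are scaled between DMSO-only and 100 uM tamoxifen.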

[20] = Cellular Toxicity (caspase-3) Renal Proximal Tubule (AID 667); details: renal proximal tubule cells, primary cells freshly taken from rat, solvent-only wells 0%, staurosporine 100%; series mostly up to 91.7 µM;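 note: cells exposed to compound for 16 hours at 37 °C before detection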
Summary of the method: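 Freshly isolated primary rat kidney proximal tubule cells, 1000/well, treated 16 hr at 37 °C, then Caspase-Glo 3/7 luminescence after 1 hr. Normalized to DMSO and 10 uM staurosporine; AC50 from Hill fit.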

Guanine nucleotide-binding protein G(i) subunit alpha-1 (Homo sapiens), sequence (P63096 whole entry, looked up): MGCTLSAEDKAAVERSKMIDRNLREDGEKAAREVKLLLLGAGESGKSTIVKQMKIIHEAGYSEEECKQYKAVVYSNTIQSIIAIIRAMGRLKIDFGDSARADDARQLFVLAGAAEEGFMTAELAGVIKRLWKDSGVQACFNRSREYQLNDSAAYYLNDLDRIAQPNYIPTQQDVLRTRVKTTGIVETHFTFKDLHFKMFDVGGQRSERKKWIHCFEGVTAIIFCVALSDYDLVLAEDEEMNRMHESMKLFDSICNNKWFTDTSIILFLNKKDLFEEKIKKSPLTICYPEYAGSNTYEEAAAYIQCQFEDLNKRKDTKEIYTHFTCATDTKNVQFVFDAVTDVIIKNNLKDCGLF
Cytochrome P450 2D6 (Homo sapiens), sequence (P10635 whole entry, looked up): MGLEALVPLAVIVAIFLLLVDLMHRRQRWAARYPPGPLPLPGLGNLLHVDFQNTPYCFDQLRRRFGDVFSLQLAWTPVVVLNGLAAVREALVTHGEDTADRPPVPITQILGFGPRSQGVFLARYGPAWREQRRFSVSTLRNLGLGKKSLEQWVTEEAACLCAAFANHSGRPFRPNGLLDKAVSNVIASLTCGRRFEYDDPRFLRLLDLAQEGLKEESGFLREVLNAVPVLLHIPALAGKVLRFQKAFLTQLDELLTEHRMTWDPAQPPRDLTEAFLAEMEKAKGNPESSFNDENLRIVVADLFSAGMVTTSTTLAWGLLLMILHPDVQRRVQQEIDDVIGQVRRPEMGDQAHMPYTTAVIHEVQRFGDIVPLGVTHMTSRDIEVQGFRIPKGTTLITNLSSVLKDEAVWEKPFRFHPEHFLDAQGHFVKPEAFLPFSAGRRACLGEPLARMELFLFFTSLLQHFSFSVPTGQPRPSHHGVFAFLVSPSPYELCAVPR
Cytochrome P450 2C19 (Homo sapiens), sequence (P33261 whole entry, looked up): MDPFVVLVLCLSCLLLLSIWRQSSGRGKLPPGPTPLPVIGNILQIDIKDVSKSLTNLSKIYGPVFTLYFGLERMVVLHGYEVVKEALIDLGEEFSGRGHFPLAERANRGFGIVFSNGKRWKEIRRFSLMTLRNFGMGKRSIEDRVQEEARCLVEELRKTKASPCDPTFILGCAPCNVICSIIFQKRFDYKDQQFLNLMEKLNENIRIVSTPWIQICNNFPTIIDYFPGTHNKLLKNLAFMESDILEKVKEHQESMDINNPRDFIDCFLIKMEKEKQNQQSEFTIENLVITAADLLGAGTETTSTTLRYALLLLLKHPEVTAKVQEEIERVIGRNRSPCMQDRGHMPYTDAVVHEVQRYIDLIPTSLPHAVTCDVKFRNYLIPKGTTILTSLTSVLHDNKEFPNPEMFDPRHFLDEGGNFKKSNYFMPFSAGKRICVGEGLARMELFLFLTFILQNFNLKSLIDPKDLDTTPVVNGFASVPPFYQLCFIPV
Cytochrome P450 3A4 (Homo sapiens), sequence (P08684 whole entry, looked up): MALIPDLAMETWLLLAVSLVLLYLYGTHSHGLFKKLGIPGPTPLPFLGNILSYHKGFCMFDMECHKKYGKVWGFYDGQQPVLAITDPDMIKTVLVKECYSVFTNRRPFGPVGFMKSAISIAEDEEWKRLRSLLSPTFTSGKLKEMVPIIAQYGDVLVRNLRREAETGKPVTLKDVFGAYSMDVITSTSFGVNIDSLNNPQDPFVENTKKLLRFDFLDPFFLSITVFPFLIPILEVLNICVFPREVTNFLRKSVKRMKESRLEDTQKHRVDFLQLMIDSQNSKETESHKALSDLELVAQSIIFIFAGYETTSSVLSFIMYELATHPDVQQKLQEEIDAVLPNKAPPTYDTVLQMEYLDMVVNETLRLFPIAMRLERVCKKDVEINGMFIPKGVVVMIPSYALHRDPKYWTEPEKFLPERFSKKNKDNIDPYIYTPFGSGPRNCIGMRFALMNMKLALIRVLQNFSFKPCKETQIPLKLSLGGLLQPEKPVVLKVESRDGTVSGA
Cytochrome P450 2C9 (Homo sapiens), sequence (P11712 whole entry, looked up): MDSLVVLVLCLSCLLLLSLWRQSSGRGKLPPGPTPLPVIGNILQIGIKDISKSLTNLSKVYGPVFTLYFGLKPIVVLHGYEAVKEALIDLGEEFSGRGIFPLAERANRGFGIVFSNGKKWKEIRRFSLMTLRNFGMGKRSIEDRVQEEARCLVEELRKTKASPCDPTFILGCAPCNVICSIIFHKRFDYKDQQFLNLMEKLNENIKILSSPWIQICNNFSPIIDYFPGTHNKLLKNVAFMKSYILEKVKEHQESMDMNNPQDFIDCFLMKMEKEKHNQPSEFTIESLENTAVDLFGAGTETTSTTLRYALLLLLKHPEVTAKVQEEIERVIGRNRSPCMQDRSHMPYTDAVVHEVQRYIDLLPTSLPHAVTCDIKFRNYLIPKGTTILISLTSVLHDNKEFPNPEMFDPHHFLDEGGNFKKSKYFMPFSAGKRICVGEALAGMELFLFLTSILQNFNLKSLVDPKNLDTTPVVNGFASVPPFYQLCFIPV

SMILES: CC(Cc1ccc(O)c(O)c1)(NN)C(=O)O (centres undefined)
- outcome [1]: inactive

SMILES: COc1ccc2c(c1OC)C(=O)OC2[C@H]1c2c(cc3c(c2OC)OCO3)CCN1C (some centres undefined)
- outcome [2]: inactive
- outcome [3]: inactive
- Potency [4]: 15.8 µM (active)
- Potency [5]: 1.26 µM (active) and 316 nM (active) and 398 nM (active)

SMILES: COc1ccc(C(C)=O)c(O)c1
- Potency [6]: 1.26 µM (active)
- outcome [3]: inactive
- outcome [1]: inactive

SMILES: CN(C)CC[C@H](c1ccc(Cl)cc1)c1ccccn1
- outcome [2]: inactive
- Potency [7]: inactive

SMILES: Cc1cc(O)c2c(c1)C(=O)c1cccc(O)c1C2=O
- outcome [8]: inactive
- outcome [9]: inactive
- outcome [10]: inactive
- outcome [11]: inactive
- outcome [12]: inactive
- outcome [13]: inactive
- outcome [14]: inactive
- outcome [15]: inactive
- outcome [16]: inactive
- outcome [17]: inactive
- outcome [18]: inactive
- outcome [19]: inactive
- outcome [20]: inactive
- outcome [1]: inactive

SMILES: O=C(O)C=Cc1ccc(Cn2ccnc2)cc1
- outcome [3]: inactive
- Potency [4]: 0.0794 µM (active)

SMILES: COc1ccc([C@@H]2CNC(=O)C2)cc1OC1CCCC1
- Potency [7]: inactive
- outcome [3]: inactive
- Potency [4]: inactive
- Potency [5]: inactive

SMILES: COC(=O)C1C2CC3c4[nH]c5cc(OC)ccc5c4CCN3CC2CC(OC(=O)c2cc(OC)c(OC)c(OC)c2)C1OC (centres undefined)
- outcome [3]: inactive

SMILES: c1coc(CNc2ncnc3nc[nH]c23)c1
- outcome [1]: inactive

SMILES: Oc1cc2c(cc1O)C1c3ccc(O)c(O)c3OCC1(O)C2 (centres undefined)
- outcome [3]: inactive
- outcome [1]: inactive

SMILES: Cc1ccc(O)c(C(CCN(C(C)C)C(C)C)c2ccccc2)c1 (centres undefined)
- Potency [6]: inactive
- outcome [1]: inactive

SMILES: OCC(O)C(O)C(O)CO (centres undefined)
- Potency [6]: inactive
- outcome [1]: inactive

SMILES: CCC(C(=O)O)C1CCC(C)C(C(C)C(O)C(C)C(=O)C(CC)C2OC3(C=CC(O)[C@@]4(CC[C@](C)(C5CC[C@@](O)(CC)C(C)O5)O4)O3)C(C)CC2C)O1 (some centres undefined)
- outcome [1]: inactive

SMILES: CCCCCCCCCCCC(CC1OC(=O)C1CCCCCC)OC(=O)C(CC(C)C)NC=O (centres undefined)
- outcome [1]: inactive

SMILES: CCOC(=O)C1=C(C)NC(=S)NC1c1cccc(O)c1 (centres undefined)
- outcome [3]: inactive

SMILES: C[C@@]12C(=O)OC(=O)[C@@]1(C)C1CCC2O1
- Potency [6]: inactive
- outcome [1]: inactive

SMILES: O=c1c(O)c(-c2ccc(O)c(O)c2)oc2cc(O)ccc12
- Potency [7]: 20 µM (active)
- Potency [6]: 39.8 µM (active)
- outcome [3]: inactive
- Potency [4]: inactive
- Potency [5]: inactive
- outcome [1]: inactive
